# Measured values: PubChem BioAssay
# The source made the active and inactive calls.
# Experiments:
# Albumin (Bos taurus) = Albumin (Bos taurus) (UniProt P02769); assay: compounds binding labelled BSA control protein – biochemical, small-molecule microarray, Alexa647 label, 635/667 nm fluorescence, artefact control for SMM control protein annotation, profiling panel (AID 1118); conditions: BSA-A647 binding, fluorescence 635 nm, higher = more signal;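 note: score merges 667 nm emission intensity and signal-to-noise per printed compound spot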
# Sequence of Albumin (Bos taurus) (P02769 whole entry, looked up): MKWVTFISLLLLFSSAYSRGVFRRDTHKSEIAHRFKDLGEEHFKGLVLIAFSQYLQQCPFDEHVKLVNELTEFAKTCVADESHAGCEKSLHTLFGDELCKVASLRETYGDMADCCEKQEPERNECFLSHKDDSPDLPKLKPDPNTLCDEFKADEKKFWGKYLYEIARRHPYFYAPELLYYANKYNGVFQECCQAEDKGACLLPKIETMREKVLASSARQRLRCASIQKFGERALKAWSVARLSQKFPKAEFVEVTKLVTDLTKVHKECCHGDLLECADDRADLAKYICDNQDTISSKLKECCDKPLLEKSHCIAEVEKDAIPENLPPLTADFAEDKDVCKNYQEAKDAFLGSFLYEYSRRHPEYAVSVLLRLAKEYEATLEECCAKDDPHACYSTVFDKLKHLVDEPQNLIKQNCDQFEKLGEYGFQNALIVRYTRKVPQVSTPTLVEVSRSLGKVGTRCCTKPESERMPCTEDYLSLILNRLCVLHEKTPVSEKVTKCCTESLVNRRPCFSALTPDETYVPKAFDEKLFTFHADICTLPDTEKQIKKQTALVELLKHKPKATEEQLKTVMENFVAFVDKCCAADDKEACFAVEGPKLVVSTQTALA
# [1] = probe aXIP binding to arrayed compounds – biochemical, NeuroSMM set, 635/667 nm fluorescence, primary screen (AID 1119); conditions: small-molecule microarray, higher = more signal, called active from +8 up or from −8 down;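 note: probe is the protein aXip251-270 applied at 1 µg/mL to compound-printed slides; binding of probe to printed compounds measured as 667 nm fluorescence plus signal to noise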
# [2] = probe aNOTCH3 binding on compound microarray – biochemical, small-molecule microarray, 635/667 nm fluorescence, primary screen (AID 1120); conditions: higher = more signal;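 note: probe is a biotin-tagged antibody raised against NOTCH3 rather than NOTCH3 protein; score merges spot fluorescence near 667 nm with spot signal to noise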
# [3] = probe aNOTCH2 binding on compound microarray – biochemical, small-molecule microarray, 635/667 nm fluorescence, primary screen (AID 1121); conditions: higher = more signal;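 note: score merges feature fluorescence read at 667 nm with its signal to noise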
# [4] = biological target: Carbonic anhydrase 2 (Homo sapiens) (UniProt P00918); assay: compounds binding carbonic anhydrase 2 – biochemical, small-molecule microarray, Alexa647-labelled CAII, profiling panel (AID 1122); conditions: CAII-A647 binding fluorescence, higher = more signal
# [5] = COS7 lysate on small-molecule microarray, probe aHis, 635 nm (AID 1123); conditions: COS7 cell lysate, fluorescence, higher = more signal;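 note: z-score combines 667nm fluorescence intensity with signal-to-noise per printed compound spot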
# [6] = probe aLAP1 signal on lysate-treated microarray – cell lysate, small-molecule microarray, COS7 lysate, primary screen (AID 1124); conditions: probe aLAP1, fluorescence, higher = more signal;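 note: lysate comes from COS7 cells expressing LAP1 and is applied at 0.3 µg/mL; score merges spot fluorescence near 667 nm with signal-to-noise over triplicate slides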
# Sam68 (KHDRBS1) = assay: compounds binding KHDRBS1 protein – biochemical, small-molecule microarray, 635 nm fluorescence, primary screen (AID 1125); conditions: higher = more signal;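 note: score merges 667 nm channel intensity with signal to noise over triplicate slides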
# [7] = system: Chordin-like protein 2 (CHRDL2); assay: compounds binding chordin-like 2 – biochemical, small-molecule microarray, 635 nm fluorescence, primary screen (AID 1126); conditions: fluorescence 635 nm, higher = more signal;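 note: printed compound slides probed with Chrdl2 protein at 4 µg/mL for 1 h at 4 C; score merges 667 nm emission intensity with signal to noise over three replicate slides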
# [8] = biological target: Concanavalin-A (Canavalia ensiformis) (UniProt P02866); assay: compounds binding concanavalin A lectin – biochemical, small-molecule microarray, Alexa647 label, 635 nm, artefact control for SMM control protein annotation, primary screen (AID 1127); conditions: ConA-A647 binding fluorescence, higher = more signal;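 note: z combines 667 nm emission intensity with signal-to-noise across three replicate slides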
# Sequence of Concanavalin-A (Canavalia ensiformis) (P02866 whole entry, looked up): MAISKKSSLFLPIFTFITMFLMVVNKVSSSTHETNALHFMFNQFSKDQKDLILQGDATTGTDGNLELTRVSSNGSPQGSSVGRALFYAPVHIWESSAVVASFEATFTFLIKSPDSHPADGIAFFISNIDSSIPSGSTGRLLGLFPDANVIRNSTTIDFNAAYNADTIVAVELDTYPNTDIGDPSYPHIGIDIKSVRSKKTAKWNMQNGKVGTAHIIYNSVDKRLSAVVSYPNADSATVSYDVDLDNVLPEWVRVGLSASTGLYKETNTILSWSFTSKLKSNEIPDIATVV
# [9] = compounds binding Alexa647 anti-His antibody – biochemical, small-molecule microarray, 635 nm fluorescence, artefact control for SMM control protein annotation, primary screen (AID 1128); conditions: higher = more signal;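 note: score merges feature fluorescence with signal-to-noise for each printed compound spot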
# [10] = system: Human papillomavirus type 1a E7 protein (residues 1-88); assay: HPV1a E7 small-molecule binders, primary screen, biochemical, small-molecule microarray, residues 1-88, 635 nm (AID 1129); conditions: small-molecule microarray binding, fluorescence 635 nm; higher = more signal
# [11] = biological target: Focal adhesion kinase 1 (Homo sapiens) (UniProt Q05397); assay: PTK2 protein binding on printed compound slides – biochemical, small-molecule microarray, 635/667 nm fluorescence, BSA, DTT, primary screen (AID 1130); conditions: 635 nm fluorescence, higher = more signal;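 note: composite of spot emission at 667 nm and signal to noise over triplicate slides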
# Sequence of Focal adhesion kinase 1 (Homo sapiens) (Q05397 whole entry, looked up): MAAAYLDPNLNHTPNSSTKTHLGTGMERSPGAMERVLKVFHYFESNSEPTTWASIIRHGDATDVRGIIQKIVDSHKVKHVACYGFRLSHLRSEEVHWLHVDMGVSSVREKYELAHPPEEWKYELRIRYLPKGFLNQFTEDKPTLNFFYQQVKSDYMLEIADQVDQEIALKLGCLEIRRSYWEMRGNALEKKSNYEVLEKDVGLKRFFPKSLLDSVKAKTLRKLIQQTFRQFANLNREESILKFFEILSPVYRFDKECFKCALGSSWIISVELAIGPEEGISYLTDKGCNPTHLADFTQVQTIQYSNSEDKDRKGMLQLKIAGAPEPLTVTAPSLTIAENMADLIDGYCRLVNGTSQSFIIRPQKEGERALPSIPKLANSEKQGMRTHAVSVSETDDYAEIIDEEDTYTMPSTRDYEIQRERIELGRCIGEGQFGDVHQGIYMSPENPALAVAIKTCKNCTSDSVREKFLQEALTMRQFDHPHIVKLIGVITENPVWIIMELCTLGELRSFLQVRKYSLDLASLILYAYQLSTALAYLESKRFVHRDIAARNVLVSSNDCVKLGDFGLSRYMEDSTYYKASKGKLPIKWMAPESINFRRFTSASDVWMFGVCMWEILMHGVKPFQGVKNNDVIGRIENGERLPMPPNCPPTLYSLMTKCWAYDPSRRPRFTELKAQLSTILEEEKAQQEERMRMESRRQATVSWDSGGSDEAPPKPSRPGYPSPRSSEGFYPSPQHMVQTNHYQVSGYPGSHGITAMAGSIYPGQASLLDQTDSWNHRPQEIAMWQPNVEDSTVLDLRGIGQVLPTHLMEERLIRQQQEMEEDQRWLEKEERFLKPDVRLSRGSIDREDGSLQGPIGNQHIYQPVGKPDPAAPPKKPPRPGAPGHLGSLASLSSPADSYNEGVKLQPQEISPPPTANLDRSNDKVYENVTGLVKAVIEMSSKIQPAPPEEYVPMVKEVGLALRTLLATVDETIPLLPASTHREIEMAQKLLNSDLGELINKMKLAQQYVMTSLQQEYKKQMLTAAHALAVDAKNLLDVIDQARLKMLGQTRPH
# [12] = system: Fibrinogen (Alexa647-labelled); assay: Alexa647-fibrinogen binding to printed small molecules – biochemical, small-molecule microarray, 635/667 nm fluorescence, artefact control for SMM control-protein annotation, profiling panel (AID 1131); conditions: fibrinogen-A647 binding fluorescence, higher = more signal;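 note: z-score merges 667 nm fluorescence with per-spot signal-to-noise over triplicate slides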
# [13] = biological target: Follistatin (Homo sapiens) (UniProt P19883); assay: FST protein binding to printed compounds – biochemical, small-molecule microarray, 635/667 nm fluorescence, primary screen (AID 1132); conditions: 635 nm fluorescence, higher = more signal
# Sequence of Follistatin (Homo sapiens) (P19883 whole entry, looked up): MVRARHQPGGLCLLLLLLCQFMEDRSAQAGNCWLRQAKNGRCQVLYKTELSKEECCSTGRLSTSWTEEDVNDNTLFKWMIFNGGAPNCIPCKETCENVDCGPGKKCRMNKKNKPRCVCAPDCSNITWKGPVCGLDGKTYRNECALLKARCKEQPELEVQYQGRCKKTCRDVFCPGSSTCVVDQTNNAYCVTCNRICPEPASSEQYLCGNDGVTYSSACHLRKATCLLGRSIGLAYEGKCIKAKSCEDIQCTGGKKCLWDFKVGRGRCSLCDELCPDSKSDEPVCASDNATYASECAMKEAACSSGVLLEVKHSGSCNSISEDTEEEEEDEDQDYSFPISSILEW
# [14] = biological target: Fibroblast growth factor 2 (Homo sapiens) (UniProt P09038); assay: basic fibroblast growth factor binding to printed compounds – biochemical, small-molecule microarray, 635/667 nm fluorescence, primary screen (AID 1133); conditions: FGF2, fluorescence 635/667, higher = more signal
# Sequence of Fibroblast growth factor 2 (Homo sapiens) (P09038 whole entry, looked up): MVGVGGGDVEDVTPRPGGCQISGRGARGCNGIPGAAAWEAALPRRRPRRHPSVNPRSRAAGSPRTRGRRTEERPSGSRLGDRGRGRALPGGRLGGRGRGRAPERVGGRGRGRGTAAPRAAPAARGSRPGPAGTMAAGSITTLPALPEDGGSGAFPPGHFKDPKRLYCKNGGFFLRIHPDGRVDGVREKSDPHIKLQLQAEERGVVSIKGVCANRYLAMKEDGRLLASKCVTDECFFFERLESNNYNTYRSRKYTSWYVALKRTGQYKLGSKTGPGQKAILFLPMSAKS
# [15] = JC-1 mitochondrial potential readout, lung cancer cells – cell-based, A549, JC-1 fluorescence, basal, 24 h, 100 nL, profiling panel (AID 1138); conditions: higher = more signal;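 note: A549 lung adenocarcinoma cells under basal conditions with no added stimulus; test concentration not given here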
# Lefty1 = Lefty1 protein binding to printed compounds – biochemical, small-molecule microarray, 635/667 nm fluorescence, primary screen (AID 1139); conditions: fluorescence 635/667, higher = more signal
# [16] = system: wheat germ agglutinin (Triticum aestivum), Alexa647-labelled; assay: Alexa647-WGA lectin binding to printed small molecules – biochemical, small-molecule microarray, 635/667 nm fluorescence, artefact control for SMM control-protein annotation, profiling panel (AID 1140); conditions: WGA-A647 binding, 635 nm fluorescence, higher = more signal;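 note: score merges 667 nm feature emission with signal to noise over triplicate slides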
# [17] = biological target: Luciferin 4-monooxygenase (Photinus pyralis) (UniProt P08659); assay: inhibition of purified Photinus pyralis luciferase – biochemical, luminescence, purified enzyme, 2006 set, primary screen (AID 1141); conditions: purified firefly luciferase, SteadyGlo luminescence, 30 min; higher = more signal, called active from +8 up or from −8 down;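 note: cell-free assay with purified firefly luciferase at 100 ng per well in PBS; test concentration not given here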
# Sequence of Luciferin 4-monooxygenase (Photinus pyralis) (P08659 whole entry, looked up): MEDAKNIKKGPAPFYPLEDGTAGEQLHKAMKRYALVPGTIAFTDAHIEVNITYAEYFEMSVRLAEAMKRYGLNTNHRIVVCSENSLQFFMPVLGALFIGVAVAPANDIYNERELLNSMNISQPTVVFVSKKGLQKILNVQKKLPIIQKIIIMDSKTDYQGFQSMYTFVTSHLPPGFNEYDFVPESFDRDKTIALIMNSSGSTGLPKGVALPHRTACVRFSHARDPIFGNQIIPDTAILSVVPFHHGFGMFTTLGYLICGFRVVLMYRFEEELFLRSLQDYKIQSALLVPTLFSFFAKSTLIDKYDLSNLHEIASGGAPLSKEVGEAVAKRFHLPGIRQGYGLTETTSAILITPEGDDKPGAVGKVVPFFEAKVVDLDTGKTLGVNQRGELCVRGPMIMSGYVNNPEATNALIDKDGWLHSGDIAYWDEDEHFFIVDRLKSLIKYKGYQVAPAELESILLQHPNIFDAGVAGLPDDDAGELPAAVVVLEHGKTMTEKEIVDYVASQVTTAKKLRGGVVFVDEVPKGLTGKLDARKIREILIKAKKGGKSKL
smiles,measurement,setting,value
C=CC(=C)[C@H]1Oc2ccccc2S(=O)(=O)N2CCC[C@@H]12,composite z-score,Albumin (Bos taurus),0
same,composite Z-score,[1],0.0556 (inactive)
same,composite z-score,[2],-0.0588
same,composite z-score,[3],-0.156
same,composite z-score,[4],-0.293
same,composite z-score,[5],-0.284
same,composite z-score,[6],-0.0098
same,composite z-score,Sam68 (KHDRBS1),-0.973
same,composite z-score,[7],0.634
same,composite z-score,[8],-0.285
same,composite z-score,[9],-0.133
same,composite z-score,[10],-0.492
same,composite z-score,[11],-0.139
same,composite z-score,[12],0.224
same,composite z-score,[13],0.434
same,composite z-score,[14],0.0668
same,z-score,[15],0.16
same,composite z-score,Lefty1,0.201
same,composite z-score,[16],0.023
same,z-score,[17],-0.261 (inactive)
C[C@H]1C2[C@H](Cc3ccccc3)NC(=O)[C@]23C(=O)N[C@H](Cc2ccccc2)C(=O)N2CCC[C@H]2C(=O)NC/C=C\C/C=C/C3[C@@H]2O[C@]12C (stereo not given in full),composite z-score,Albumin (Bos taurus),0.157
same,composite Z-score,[1],0.0894 (inactive)
same,composite z-score,[2],-0.0613
same,composite z-score,[3],0.0022
same,composite z-score,[4],0.0997
same,composite z-score,[5],-0.0175
same,composite z-score,[6],0.249
same,composite z-score,Sam68 (KHDRBS1),0.194
same,composite z-score,[7],0.132
same,composite z-score,[8],0.78
same,composite z-score,[9],0.102
same,composite z-score,[10],-0.338
same,composite z-score,[11],1.11
same,composite z-score,[12],0.354
same,composite z-score,[13],0.559
same,composite z-score,[14],0.212
same,z-score,[15],0.367
same,composite z-score,Lefty1,0.302
same,composite z-score,[16],0.737
same,z-score,[17],-0.587 (inactive)
C=CCC(OC(C)=O)[C@@H]1[C@@H](N(Cc2ccc(-c3cccc(C(F)(F)F)c3)o2)C(=O)c2ccc(C)cc2)c2cc(OCCCO)ccc2N1C(=O)Cc1ccc2ccccc2c1 (stereo not given in full),composite z-score,Albumin (Bos taurus),-0.257
same,composite Z-score,[1],0.421 (inactive)
same,composite z-score,[2],-0.0702
same,composite z-score,[3],-0.153
same,composite z-score,[4],-0.253
same,composite z-score,[5],-0.275
same,composite z-score,[6],-0.472
same,composite z-score,Sam68 (KHDRBS1),-2.05
same,composite z-score,[7],0.264
same,composite z-score,[8],-0.594
same,composite z-score,[9],0.357
same,composite z-score,[10],-1.49
same,composite z-score,[11],0.0103
same,composite z-score,[12],0.658
same,composite z-score,[13],0.107
same,composite z-score,[14],-0.358
same,z-score,[15],0.71
same,composite z-score,Lefty1,-0.454
same,composite z-score,[16],0.234
same,z-score,[17],-0.453 (inactive)
CN1C(=O)C2C=CC(C(O)C#Cc3ccccc3)N(N3CCCCC3)C2C1=O (stereo not given),composite z-score,Albumin (Bos taurus),0.268
same,composite Z-score,[1],1.04 (inactive)
same,composite z-score,[2],1.15
same,composite z-score,[3],0.519
same,composite z-score,[4],0.798
same,composite z-score,[5],0.19
same,composite z-score,[6],1.3
same,composite z-score,Sam68 (KHDRBS1),-0.156
same,composite z-score,[7],0.111
same,composite z-score,[8],0.82
same,composite z-score,[9],2.14
same,composite z-score,[10],0.392
same,composite z-score,[11],-0.381
same,composite z-score,[12],0.933
same,composite z-score,[13],0.718
same,composite z-score,[14],0.756
same,z-score,[15],0.534
same,composite z-score,Lefty1,-0.418
same,composite z-score,[16],1.3
same,z-score,[17],-1.69 (inactive)
CC(C)C(CO)N1C(=O)[C@@H]2C3C(=O)OCCC/C=C\[C@H]3OC23C=CCN(CCN2CCOCC2)C(=O)[C@@H]13 (stereo not given in full),composite z-score,Albumin (Bos taurus),0.692
same,composite Z-score,[1],-0.298 (inactive)
same,composite z-score,[2],-0.21
same,composite z-score,[3],-0.0928
same,composite z-score,[4],0.463
same,composite z-score,[5],-0.301
same,composite z-score,[6],0.395
same,composite z-score,Sam68 (KHDRBS1),-0.362
same,composite z-score,[7],-0.254
same,composite z-score,[8],-0.724
same,composite z-score,[9],-0.92
same,composite z-score,[10],-1.54
same,composite z-score,[11],-0.0582
same,composite z-score,[12],-0.0904
same,composite z-score,[13],0.113
same,composite z-score,[14],0.164
same,z-score,[15],-0.835
same,composite z-score,Lefty1,0.579
same,composite z-score,[16],-1.24
same,z-score,[17],-0.519 (inactive)
CN1C(=O)C2C=CC(C(O)c3ccccc3)N(N(c3ccccc3)c3ccccc3)C2C1=O (stereo not given),composite z-score,Albumin (Bos taurus),0.273
same,composite Z-score,[1],0.22 (inactive)
same,composite z-score,[2],0.215
same,composite z-score,[3],0.105
same,composite z-score,[4],0.763
same,composite z-score,[5],0.321
same,composite z-score,[6],1.34
same,composite z-score,Sam68 (KHDRBS1),-0.494
same,composite z-score,[7],0.781
same,composite z-score,[8],-0.529
same,composite z-score,[9],1.95
same,composite z-score,[10],-0.54
same,composite z-score,[11],0.112
same,composite z-score,[12],0.384
same,composite z-score,[13],1.34
same,composite z-score,[14],-0.0637
same,z-score,[15],-0.516
same,composite z-score,Lefty1,0.03
same,composite z-score,[16],0.489
same,z-score,[17],1.07 (inactive)
C=C(C(=O)CC[C@@H](OC(=O)c1cccnc1)c1ccccc1OCCO)C(C)C,composite z-score,Albumin (Bos taurus),0.116
same,composite Z-score,[1],0.59 (inactive)
same,composite z-score,[2],0.0909
same,composite z-score,[3],-0.092
same,composite z-score,[4],0.638
same,composite z-score,[5],0.206
same,composite z-score,[6],1.51
same,composite z-score,Sam68 (KHDRBS1),0.489
same,composite z-score,[7],0.411
same,composite z-score,[8],-0.67
same,composite z-score,[9],-0.242
same,composite z-score,[10],0.131
same,composite z-score,[11],-0.0995
same,composite z-score,[12],0.0673
same,composite z-score,[13],0.719
same,composite z-score,[14],0.647
same,z-score,[15],-0.102
same,composite z-score,Lefty1,1.23
same,composite z-score,[16],0.486
same,z-score,[17],-0.484 (inactive)
COc1ccc(C(=O)Nc2ccc(CN3C(=O)[C@]4(O[C@H](CCO)[C@@H]([Si](C)(C)c5ccc(OC)cc5)[C@@H]4C)c4ccccc43)cc2)cc1,composite z-score,Albumin (Bos taurus),0.357
same,composite Z-score,[1],0.377 (inactive)
same,composite z-score,[2],0.149
same,composite z-score,[3],-0.0891
same,composite z-score,[4],0.283
same,composite z-score,[5],0.417
same,composite z-score,[6],-0.337
same,composite z-score,Sam68 (KHDRBS1),1.22
same,composite z-score,[7],0.531
same,composite z-score,[8],1.09
same,composite z-score,[9],0.215
same,composite z-score,[10],1.06
same,composite z-score,[11],0.246
same,composite z-score,[12],0.599
same,composite z-score,[13],0.995
same,composite z-score,[14],0.894
same,z-score,[15],-1.41
same,composite z-score,Lefty1,1.36
same,composite z-score,[16],0.526
same,z-score,[17],0.362 (inactive)
O=C1NC(=O)C2C1C=CC(C(O)c1cc(C(F)(F)F)cc(C(F)(F)F)c1)N2Nc1ccccn1 (stereo not given),composite z-score,Albumin (Bos taurus),0.0063
same,composite Z-score,[1],0.416 (inactive)
same,composite z-score,[2],-0.0972
same,composite z-score,[3],-0.0486
same,composite z-score,[4],0.673
same,composite z-score,[5],2.15
same,composite z-score,[6],0.536
same,composite z-score,Sam68 (KHDRBS1),0.079
same,composite z-score,[7],0.673
same,composite z-score,[8],0.297
same,composite z-score,[9],0.191
same,composite z-score,[10],0.289
same,composite z-score,[11],0.187
same,composite z-score,[12],0.604
same,composite z-score,[13],0.89
same,composite z-score,[14],0.047
same,z-score,[15],0.456
same,composite z-score,Lefty1,0.187
same,composite z-score,[16],0.574
same,z-score,[17],0.0198 (inactive)
O=C(NCCO)C1=C[C@H](Oc2ccccc2I)[C@@H](O)[C@H](N(Cc2ccco2)C(=O)Cc2ccccc2)C1,composite z-score,Albumin (Bos taurus),-0.884
same,composite Z-score,[1],0.524 (inactive)
same,composite z-score,[2],-0.0014
same,composite z-score,[3],-0.0956
same,composite z-score,[4],-0.17
same,composite z-score,[5],-0.604
same,composite z-score,[6],-0.0107
same,composite z-score,Sam68 (KHDRBS1),-0.24
same,composite z-score,[7],0.607
same,composite z-score,[8],-0.981
same,composite z-score,[9],-0.169
same,composite z-score,[10],0.234
same,composite z-score,[11],-0.27
same,composite z-score,[12],-0.175
same,composite z-score,[13],0.863
same,composite z-score,[14],0.58
same,z-score,[15],-1.18
same,composite z-score,Lefty1,0.624
same,composite z-score,[16],-0.109
same,z-score,[17],0.341 (inactive)
